# Measured values taken from PubChem BioAssay (NCI).
# The panel holds about 83,000 compounds, 20% with a hit somewhere; the sample as a whole holds those more often.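 Interpretation: 100, growth as untreated; towards 0, rising growth inhibition; 0, no net growth; 0 to -100, cell death. Compounds scoring below 10 were considered active.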 Values without a mark were called inactive. Active and inactive are the calls of the source.
# Key:
# Experiment in all cases: NCI-60 one-dose screen, 48 h (100 = growth as untreated, 0 = no growth, -100 = all killed)
# Conditions in all cases: 10 µM
# [1] = tested on: DU-145 prostate
# [2] = tested on: K-562 leukemia
# [3] = tested on: MALME-3M melanoma
# [4] = tested on: MDA-MB-231 breast
# [5] = tested on: RXF 393 renal
# [6] = tested on: SF-268 CNS
# [7] = tested on: SF-295 CNS
# [8] = tested on: SF-539 CNS
# [9] = tested on: UACC-257 melanoma
# [10] = tested on: M14 melanoma
# [11] = tested on: HCT-15 colon
# [12] = tested on: HT29 colon
# [13] = tested on: SNB-75 CNS
# [14] = tested on: SNB-19 CNS
# [15] = tested on: U251 CNS
# [16] = tested on: PC-3 prostate
# [17] = tested on: SK-MEL-5 melanoma
# [18] = tested on: UACC-62 melanoma
# [19] = tested on: LOX IMVI melanoma
# [20] = tested on: SK-MEL-28 melanoma
SMILES,growth [1],growth [2],growth [3],growth [4],growth [5],growth [6],growth [7],growth [8],growth [9],growth [10],growth [11],growth [12],growth [13],growth [14],growth [15],growth [16],growth [17],growth [18],growth [19],growth [20]
O=C(Nc1ccc(F)cc1)c1cc2ccccc2cc1O,85.7%,45.6%,72%,66.7%,94.6%,87.3%,90.7%,84%,58.1%,88.4%,76%,95.8%,91.8%,83.3%,79.6%,42.9%,65.7%,57.6%,76%,88.7%
CN1CCN(CC(=O)Nc2cccc(-n3cc(-c4ccncc4)c(-c4ccc(Cl)c(O)c4)n3)c2)CC1,19.4%,11.8%,46.3%,46.1%,35%,47.7%,21.8%,0.848% (active),24.9%,8.05% (active),40.5%,4.08% (active),30.5%,55.5%,30.8%,26.6%,27.3%,48.3%,14.6%,60.8%
N#CCc1csc(Cc2ccccc2)n1,108%,103%,101%,114%,119%,100%,106%,104%,94.5%,101%,109%,98%,101%,101%,103%,109%,102%,103%,95.9%,108%
COc1cc2cc(Oc3ccc(NC(=O)Nc4ccc(Cl)c(C(F)(F)F)c4)cc3)c(C)nc2cc1OC,12.7%,-9.54% (active),-23% (active),-50.6% (active),-33.4% (active),-10.2% (active),-70.9% (active),-36.2% (active),-12.5% (active),-73.6% (active),1.27% (active),-24.9% (active),12.5%,23.7%,-80.4% (active),-0.614% (active),-73.4% (active),-51.5% (active),-81.3% (active),-35.9% (active)
O=C1CSC(=S)N1/N=C/c1ccc(Cl)s1,109%,105%,103%,99.4%,108%,91.9%,100%,95.1%,110%,107%,97.9%,110%,111%,97.7%,99.3%,98.1%,97%,100%,88.5%,107%
COc1cc(/C=C/c2cc(/C=C/c3ccc(O)c(OC)c3)n(C(=O)Nc3ccccc3Cl)n2)ccc1O,1.28% (active),2.27% (active),8.27% (active),17.7%,-50.3% (active),-6.38% (active),2.83% (active),4.06% (active),1.28% (active),0.265% (active),15%,-35% (active),-4.71% (active),15.5%,2.33% (active),6.54% (active),-23.8% (active),1.04% (active),1.22% (active),12.1%
C=CCSC(CC)(CC)C(=O)NC,120%,98.3%,115%,114%,107%,112%,105%,103%,92.1%,103%,101%,87%,89.5%,102%,101%,101%,103%,103%,100%,110%
CCN1CCN(CCC(=O)Nc2cccc(-n3cc(-c4ccncc4)c(-c4ccc(Cl)c(OC)c4)n3)c2)CC1,12.4%,-34% (active),-63.6% (active),4.87% (active),-7.05% (active),35.4%,9.42% (active),-51.9% (active),-85.5% (active),-63.4% (active),13.7%,-23.4% (active),9.22% (active),39.4%,-7.85% (active),16.5%,-3.03% (active),-17% (active),-47.5% (active),-52.3% (active)
COc1ccc(/C=C2\CCCC3=C2NC(N)=NC3c2ccc(OC)c(OC)c2)cc1OC (stereo not given),76.7%,56%,52.5%,74%,20.9%,63.8%,70.7%,85.2%,46.2%,57.3%,35.9%,24.2%,63.9%,88.7%,37.8%,61.5%,39.7%,52.8%,12.9%,65.3%
COc1cc(C(=O)n2nc(-c3cc(OC)c(OC)c(OC)c3)nc2N)cc(OC)c1OC,101%,77.8%,103%,108%,114%,93.4%,92.7%,96.6%,101%,89.9%,100%,82.7%,81.9%,102%,97.3%,95.7%,94.5%,102%,95.8%,97%
Cc1ccc(NCCNCC(C)(C)O)c2c(=O)c3ccc(Cl)cc3sc12,5.67% (active),-63.1% (active),-71.8% (active),-36.9% (active),24.2%,39.4%,74.1%,69.8%,78.5%,-78.7% (active),-7.39% (active),-73.1% (active),76.1%,46.2%,-74.5% (active),36.8%,44.2%,-66.6% (active),-92.6% (active),-60% (active)
CN(C)CCCOc1ccccc1NC1=C(Cl)C(=O)C(Nc2ccccc2OCCCN(C)C)=C(Cl)C1=O,-97.2% (active),-25.3% (active),-77.6% (active),-71.9% (active),-98.2% (active),-88.1% (active),-58.8% (active),-96.6% (active),-92.9% (active),-68.8% (active),-49% (active),-51% (active),35%,-87.1% (active),-86.1% (active),-20.8% (active),-96.3% (active),-77.8% (active),-74.9% (active),14.1%
O=C(N/N=C/c1cc([N+](=O)[O-])ccc1O)c1cccc2ccccc12,45.2%,30.3%,53.7%,40.9%,46.5%,39.8%,26.4%,22.9%,23.5%,34.5%,22.5%,65.9%,55%,53%,29.8%,41.4%,39.1%,9.83% (active),9.69% (active),50%
O=C(CSc1nnc(-c2cccnc2SCc2ccccc2)o1)Nc1nc(Cl)cc(Cl)n1,107%,92.8%,94%,92%,105%,99.7%,96.8%,101%,113%,92%,106%,110%,85.7%,106%,106%,94.5%,101%,101%,94.9%,113%
COc1cc(-c2nn(-c3ccc(NC(=O)NCCCNC(=O)c4ccccc4)cc3)cc2-c2ccncc2)ccc1Cl,20.6%,12.4%,47.3%,19.1%,25.2%,37.6%,0.436% (active),-10.5% (active),63.3%,12.2%,20.3%,3.51% (active),25%,55.8%,14.9%,19.4%,-43.5% (active),51.7%,15.1%,52.1%
Oc1ccc(-c2[nH]c3ccccc3c2-c2nc3ccccc3o2)cc1,78.6%,19.2%,65%,48.7%,91.6%,69.8%,72.1%,82.7%,112%,25.1%,25.4%,27.8%,52.3%,89.6%,60.9%,57.4%,43.4%,59.6%,34.6%,58%
